Source: PubChem BioAssay (Tox21)
Results filed as inconclusive are left out. Active and inactive are the calls of the source. Unless noted, calls come from the whole dose curve.

Key:
[1] = Nuclear factor erythroid 2-related factor 2/antioxidant responsive element (Nrf2/ARE) small molecule agonists: qHTS cell viability counter screen in human keratinocytes (AID 1919968; active = well fitted curve in the direction sought with a large enough effect in the repeat runs; an effect the other way counts as inactive or inconclusive; note: nearly all actives have a fitted effect of over 55% in size)
Summary of the method: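 Fluorescence read-out from CellTiter-Fluor after 1 h at 37 C. Wells held HaCaT-derived ARE-luciferase reporter cells (1,500/well) treated 23 h with DMSO-dissolved compounds. Run in the same wells as the luciferase agonist read.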

[2] = Nuclear factor erythroid 2-related factor 2/antioxidant responsive element (Nrf2/ARE) small molecule agonists: luciferase reporter gene qHTS assay in human keratinocytes (AID 1919969); note: nearly all actives have a fitted effect of over 35% in size
[3] = target: Gonadotropin-releasing hormone receptor (Homo sapiens) (UniProt P30968); assay: Human gonadotropin-releasing hormone receptor (GnRHR) small molecule agonists, calcium flux assay in GnRHR-HEK293 cells (AID 1920063); note: nearly all actives have a fitted effect of over 35% in size
Summary of the method: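 Calcium-dye fluorescence, Ex/Em=480/540, recorded every 1 sec over 3 min after compound addition to GnRHR-HEK293 cells. Cells had been seeded 18 hours earlier and dye-loaded for 1 hour at 37 C. Fifteen concentrations, triplicates.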

[4] = target: KiSS-1 receptor (Homo sapiens) (UniProt Q969F8); assay: Human kisspeptin (KISS1R) small molecule agonists, calcium flux assay in KISS1R-HEK293 cells (AID 1920064; active = well fitted curve in the direction sought with a large enough effect in the repeat runs; an effect the other way counts as inactive or inconclusive)
Summary of the method: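 Calcium flux read-out: kinetic fluorescence at Ex/Em=480/540, 1 s intervals over 3 min, after pin-tool compound addition to dye-loaded KISS1R-HEK293 cells. Fifteen concentrations, triplicates.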

[5] = G protein-coupled receptor (GPCR) small molecule agonists, calcium flux assay: HEK293 wild type cell line counter screen (AID 1920065)
Summary of the method: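 Agonist mode; 18 h seeding at 37 C, 1 h dye load at 37 C; compounds pinned from DMSO, ATP as positive control; kinetic fluorescence 480/540 nm, 3 min, 1 s reads; 15 concentrations, triplicate.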

[6] = p53 small molecule agonists, cell-based qHTS assay with human liver microsomes (AID 1963577)
Summary of the method: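 Compounds act here after metabolic activation: human liver microsomes and NADPH, both at 0.5 mg/mL final, were co-added to p53RE-bla cells. Incubation ran 16 h at 37 C, followed by LiveBLAzer detection.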

[7] = p53 small molecule agonists, cell-based qHTS assay with rat liver microsomes (AID 1963578)
Summary of the method: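 Read-out is beta-lactamase reporter fluorescence (LiveBLAzer, 2 h, room temperature, dark) in p53RE-bla cells treated 16 h at 37 C with compound, rat liver microsomes and NADPH, both 0.5 mg/mL final.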

[8] = p53 small molecule agonists, cell-based qHTS assay: qHTS cell viability counter screen (AID 1963581); note: nearly all actives have a fitted effect of over 45% in size
Summary of the method: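 Cytotoxicity read-out: ATP-based luminescence (CellTiter-Glo, 30 min RT) measured in the same wells as the p53 reporter assay, HCT-116 p53RE-bla cells, 16 h compound exposure at 37 C.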

[9] = p53 small molecule agonists, cell-based qHTS assay (AID 1963582; active = well fitted activation curve with a large enough effect in the signal ratio in the repeat runs, not every such curve was filed as active; the % refers to the signal ratio)
Summary of the method: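 Fluorescence intensity read-out of a beta-lactamase reporter under a p53 response element. Cells were exposed to DMSO-dissolved compounds for 16 h at 37 C, then developed with FRET substrate for 2 h at RT.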

[10] = target: 5-hydroxytryptamine receptor 2A (Homo sapiens) (UniProt P28223); assay: 5-hydroxytryptamine receptor 2A (HTR2A) small molecule antagonists, cell-based qHTS assay (AID 1963586); note: nearly all actives have a fitted effect of over 45% in size; note: potency is the fitted concentration of half-maximal effect
Summary of the method: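 CHO cells stably expressing human HTR2A were plated for 18 h at 37 C, then loaded with calcium dye for 1 h. Compounds were preincubated 5 min at room temperature before DOI (4 nM solution) was added. Kinetic fluorescence was read for 3 min.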

[11] = target: 5-hydroxytryptamine receptor 2A (Homo sapiens) (UniProt P28223); assay: 5-hydroxytryptamine receptor 2A (HTR2A) small molecule agonists, cell-based qHTS assay (AID 1963587); note: nearly all actives have a fitted effect of over 30% in size; note: potency is the fitted concentration of half-maximal effect
Summary of the method: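 CHO cells stably expressing human HTR2A, plated 18 h, loaded with calcium dye 1 h at 37 C. Agonist mode: compounds added and intracellular calcium fluorescence recorded kinetically for 2 min at 1 sec intervals.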

[12] = target: Muscarinic acetylcholine receptor M1 (Homo sapiens) (UniProt P11229); assay: Cholinergic receptor muscarinic 1 (CHRM1) small molecule antagonists, cell-based qHTS assay (AID 1963588); note: nearly all actives have a fitted effect of over 40% in size; note: potency is the fitted concentration of half-maximal effect
Summary of the method: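 Compounds were tested at 15 concentrations in three independent runs. Dye-loaded CHRM1-CHO cells were exposed 5 min at room temperature before stimulation by acetylcholine added at 50nM. Intracellular calcium was read kinetically on FDSS for 3 min.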

[13] = target: Muscarinic acetylcholine receptor M1 (Homo sapiens) (UniProt P11229); assay: Cholinergic receptor muscarinic 1 (CHRM1) small molecule agonists, cell-based qHTS assay (AID 1963589); note: nearly all actives have a fitted effect of over 35% in size
Summary of the method: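 Calcium flux read-out: kinetic fluorescence at 1 sec intervals after pin-tool compound addition to dye-loaded CHRM1-CHO cells (human M1). Agonist mode; 15 concentrations tested in triplicate independent runs.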

[14] = cAMP Responsive Elements (CRE) small molecule agonists, cell-based qHTS assay (AID 1963590)
Summary of the method: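 Beta-lactamase reporter readout: LiveBLAzer B/G FRET substrate, 2 h at room temperature, added after 3 h compound treatment of CRE-bla HEK 293T cells at 37 C/5% CO2.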

[15] = cAMP Responsive Elements (CRE) small molecule antagonists, cell-based qHTS assay (AID 1963591; active = well fitted inhibition curve with a large enough effect in the signal ratio in the repeat runs, not every such curve was filed as active; the % refers to the signal ratio)
Summary of the method: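 HEK293T CRE-bla; 18 h preincubation; compound pin-transfer; NKH477 0.25 uM final, 3 h, 37 C; LiveBLAzer FRET substrate 2 h RT.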

[16] = target: Beta-2 adrenergic receptor (Homo sapiens) (UniProt P07550); assay: Adrenergic beta2 receptor (ADRB2) small molecule antagonists, cell-based qHTS assay (AID 1963592); note: series mostly up to about 92 µM; nearly all actives have a fitted effect of over 50% in size
Summary of the method: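 Assay format: CHO-ADRB2 cells, 18-20hr seeding at 37C/5% CO2, then compound plus 1nM isoproterenol agonist mix for 0.5hr RT. Homogeneous time-resolved fluorescence cAMP detection after 1hr, expressed as 665/615 nm ratio.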

[17] = target: D(2) dopamine receptor (Homo sapiens) (UniProt P14416); assay: Dopamine D2 receptor (DRD2) small molecule agonists, cell-based qHTS assay (AID 1963594); note: nearly all actives have a fitted effect of over 35% in size
Summary of the method: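 HEK293 cells stably expressing human DRD2, pre-treated with PDE inhibitor Ro20-1724 (0.1 mM final) and compound 10 min at room temperature, then stimulated with NKH477 (200nM […]) for 30 min. cAMP read by HTRF (665/620 nm).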

[18] = target: D(2) dopamine receptor (Homo sapiens) (UniProt P14416); assay: Dopamine D2 receptor (DRD2) small molecule antagonists, cell-based qHTS assay (AID 1963595; active = well fitted inhibition curve with a large enough effect in the signal ratio in the repeat runs, with a control signal flat; the % refers to the signal ratio; note: potency is the fitted concentration of half-maximal effect)
Summary of the method: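 Stable D2 receptor HEK293 line, 24 h after seeding. Compound preincubated 10 min, then quinpirole (12 nM) with forskolin analogue NKH477 (200 nM), 30 min, room temperature. Detection by time-resolved FRET of cAMP.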

[19] = p53 small molecule agonists, cell-based qHTS assay with rat liver microsomes: qHTS cell viability counter screen (AID 1963580); note: nearly all actives have a fitted effect of over 45% in size
Summary of the method: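 After the beta-lactamase ratio was read, CellTiter-Glo was added to the same wells and luminescence measured at 30 min; cells had been treated 16 h at 37 C with compounds, rat liver microsomes and NADPH (0.5 mg/mL final each).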

[20] = p53 small molecule agonists, cell-based qHTS assay with human liver microsomes: qHTS cell viability counter screen (AID 1963579); note: nearly all actives have a fitted effect of over 45% in size
Summary of the method: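 Cells carrying the p53 response-element beta-lactamase reporter are treated for 16 h at 37 C with test compounds in the presence of human liver microsomes and NADPH (both 0.5 mg/mL final); ATP-based CellTiter-Glo luminescence then reports viability.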

Measured: Potency

Chain of Beta-2 adrenergic receptor (Homo sapiens) (P07550 whole entry, looked up): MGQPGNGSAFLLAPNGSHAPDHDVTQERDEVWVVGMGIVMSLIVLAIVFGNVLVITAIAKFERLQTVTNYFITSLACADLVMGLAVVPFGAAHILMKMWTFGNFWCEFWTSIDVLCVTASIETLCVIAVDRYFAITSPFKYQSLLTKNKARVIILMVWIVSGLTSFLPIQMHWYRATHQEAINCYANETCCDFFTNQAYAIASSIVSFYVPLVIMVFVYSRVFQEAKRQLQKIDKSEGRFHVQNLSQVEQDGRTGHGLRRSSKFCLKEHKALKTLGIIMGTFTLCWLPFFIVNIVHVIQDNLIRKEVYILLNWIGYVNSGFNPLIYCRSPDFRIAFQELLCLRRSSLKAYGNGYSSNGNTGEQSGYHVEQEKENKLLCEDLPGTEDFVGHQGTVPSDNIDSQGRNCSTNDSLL
Chain of KiSS-1 receptor (Homo sapiens) (Q969F8 whole entry, looked up): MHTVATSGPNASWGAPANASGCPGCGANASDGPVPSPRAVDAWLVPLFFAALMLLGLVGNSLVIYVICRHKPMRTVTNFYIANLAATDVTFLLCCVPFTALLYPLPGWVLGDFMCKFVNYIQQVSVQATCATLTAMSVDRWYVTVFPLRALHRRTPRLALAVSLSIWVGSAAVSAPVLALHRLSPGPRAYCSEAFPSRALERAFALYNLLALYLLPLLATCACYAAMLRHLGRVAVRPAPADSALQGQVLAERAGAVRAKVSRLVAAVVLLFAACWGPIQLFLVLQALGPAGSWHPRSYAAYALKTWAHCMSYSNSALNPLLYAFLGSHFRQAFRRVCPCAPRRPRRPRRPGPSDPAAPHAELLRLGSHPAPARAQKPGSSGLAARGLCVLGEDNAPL
Chain of 5-hydroxytryptamine receptor 2A (Homo sapiens) (P28223 whole entry, looked up): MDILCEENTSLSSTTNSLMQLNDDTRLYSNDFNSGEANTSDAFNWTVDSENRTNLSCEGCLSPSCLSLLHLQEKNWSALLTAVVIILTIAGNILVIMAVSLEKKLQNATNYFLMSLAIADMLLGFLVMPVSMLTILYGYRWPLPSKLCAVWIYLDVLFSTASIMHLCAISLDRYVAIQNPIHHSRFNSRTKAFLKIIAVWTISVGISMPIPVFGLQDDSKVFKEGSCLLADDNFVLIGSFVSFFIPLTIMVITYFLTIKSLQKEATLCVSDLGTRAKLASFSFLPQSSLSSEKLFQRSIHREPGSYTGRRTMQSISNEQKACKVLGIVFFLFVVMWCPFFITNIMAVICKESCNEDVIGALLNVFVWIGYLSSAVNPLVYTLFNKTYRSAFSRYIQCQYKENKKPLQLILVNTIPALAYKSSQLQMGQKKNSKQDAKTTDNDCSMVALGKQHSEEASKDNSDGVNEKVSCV
Chain of Gonadotropin-releasing hormone receptor (Homo sapiens) (P30968 whole entry, looked up): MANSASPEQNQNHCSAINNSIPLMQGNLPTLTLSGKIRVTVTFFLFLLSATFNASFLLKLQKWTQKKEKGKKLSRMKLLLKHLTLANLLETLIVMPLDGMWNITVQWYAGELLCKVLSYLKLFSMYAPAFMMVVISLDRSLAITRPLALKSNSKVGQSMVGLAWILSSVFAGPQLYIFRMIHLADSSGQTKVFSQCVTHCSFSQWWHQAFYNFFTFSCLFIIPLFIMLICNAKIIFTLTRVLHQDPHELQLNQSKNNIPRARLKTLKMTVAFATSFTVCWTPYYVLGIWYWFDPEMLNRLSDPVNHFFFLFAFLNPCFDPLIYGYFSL
Chain of D(2) dopamine receptor (Homo sapiens) (P14416 whole entry, looked up): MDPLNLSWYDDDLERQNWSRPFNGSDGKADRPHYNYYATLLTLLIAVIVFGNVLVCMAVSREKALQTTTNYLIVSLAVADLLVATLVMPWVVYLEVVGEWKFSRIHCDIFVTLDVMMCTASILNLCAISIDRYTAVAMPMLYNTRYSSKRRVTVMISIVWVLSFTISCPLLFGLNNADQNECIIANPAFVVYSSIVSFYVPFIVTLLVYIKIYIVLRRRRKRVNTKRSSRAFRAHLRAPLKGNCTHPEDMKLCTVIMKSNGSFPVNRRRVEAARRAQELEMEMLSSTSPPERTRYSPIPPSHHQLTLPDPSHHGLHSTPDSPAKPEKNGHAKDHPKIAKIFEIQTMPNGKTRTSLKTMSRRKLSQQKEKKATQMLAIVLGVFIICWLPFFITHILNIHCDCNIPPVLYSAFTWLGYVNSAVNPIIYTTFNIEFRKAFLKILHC
Chain of Muscarinic acetylcholine receptor M1 (Homo sapiens) (P11229 whole entry, looked up): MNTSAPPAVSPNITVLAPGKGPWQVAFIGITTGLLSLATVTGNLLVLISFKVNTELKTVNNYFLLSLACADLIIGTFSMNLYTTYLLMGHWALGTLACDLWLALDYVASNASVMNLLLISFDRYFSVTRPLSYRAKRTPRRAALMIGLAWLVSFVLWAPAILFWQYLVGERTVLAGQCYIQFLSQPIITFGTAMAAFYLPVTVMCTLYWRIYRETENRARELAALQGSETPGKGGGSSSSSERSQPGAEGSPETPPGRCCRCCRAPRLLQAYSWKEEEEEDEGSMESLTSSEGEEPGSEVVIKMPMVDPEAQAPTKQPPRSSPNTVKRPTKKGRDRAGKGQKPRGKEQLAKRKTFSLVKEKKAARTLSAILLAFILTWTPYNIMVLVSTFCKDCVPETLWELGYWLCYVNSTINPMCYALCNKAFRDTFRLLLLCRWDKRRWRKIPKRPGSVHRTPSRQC

CC/C=C\CCOC(=O)c1ccccc1O
not listed: [18] | [19] | [20]
inactive: all other assays above

CO[Si](C)(OC)c1ccccc1
not listed: [15] | [19] | [20]
inactive: all other assays above

O=C(O)c1ccc(Cl)c(Cl)c1
not listed: [8] | [14] | [20]
inactive: all other assays above

CC(=O)C1CCCCC1=O (configuration not stated)
not listed: [7]
inactive: all other assays above

O=S(=O)(c1ccccc1)c1ccc(Cl)cc1
not listed: [15] | [16] | [19] | [20]
inactive: all other assays above

CCOCCOCCOC(C)=O
not listed: [7]
inactive: all other assays above

CC(C)=CCC/C(C)=C/COC=O
not listed: [7]
inactive: all other assays above

CCCCCCCCN
not listed: [11] | [18] | [19] | [20]
inactive: all other assays above

C[N+]1(CC2COC(c3ccccc3)(C3CCCCC3)O2)CCCCC1 (configuration not stated)
not listed: [8] | [9] | [14] | [15] | [20]
inactive: all other assays above

Clc1cccnc1
not listed: [7]
inactive: all other assays above

C=C(C)C(=O)OCCN(CC)CC
not listed: [8] | [10] | [11] | [20]
inactive: all other assays above

O=S(=O)(O)c1ccc(Cl)cc1
not listed: [8] | [13] | [20]
inactive: all other assays above

COc1ccccc1N1CCN(CCCCNC(=O)c2ccc(-c3ccc(C(C)=O)cc3)cc2)CC1
active: [10] 0.326 µM | [11] 0.0535 µM | [12] 1.03 µM | [18] 0.75 µM
not listed: [8] | [15] | [16] | [20]
inactive: all other assays above

CCCCCCC(O)CO (configuration not stated)
not listed: [7]
inactive: all other assays above
